In ChEMBL document CHEMBL3433997, “St. Jude Leishmania screening dataset” (2016):

These compounds were tested against Solute carrier family 2, facilitated glucose transporter member 1 (Homo sapiens) (UniProt P11166) (assay: ST_JUDE_LEISH: Cytotoxicity at 2uM final concentration against transgenic Leishmania Mexicana promastigotes LmGLUT1 that are glucose transport deficient and complemented with the human glucose transporter GLUT1. Activity is measured by DNA content using SYBR green in vitro).
Type: functional

Solute carrier family 2, facilitated glucose transporter member 1 (Homo sapiens), sequence (P11166 whole entry): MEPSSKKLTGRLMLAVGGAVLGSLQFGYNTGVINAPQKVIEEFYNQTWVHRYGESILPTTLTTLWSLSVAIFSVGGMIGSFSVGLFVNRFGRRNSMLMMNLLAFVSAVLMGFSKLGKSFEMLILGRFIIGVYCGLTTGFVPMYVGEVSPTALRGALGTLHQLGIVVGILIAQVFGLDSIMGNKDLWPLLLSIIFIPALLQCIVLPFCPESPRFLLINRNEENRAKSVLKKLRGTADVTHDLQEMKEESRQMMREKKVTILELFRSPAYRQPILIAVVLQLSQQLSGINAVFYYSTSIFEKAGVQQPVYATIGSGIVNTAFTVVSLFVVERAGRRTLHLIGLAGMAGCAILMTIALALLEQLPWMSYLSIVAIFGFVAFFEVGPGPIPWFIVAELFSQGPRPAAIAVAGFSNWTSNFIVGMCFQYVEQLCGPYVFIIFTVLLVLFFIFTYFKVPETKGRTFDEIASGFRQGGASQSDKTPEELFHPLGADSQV

| Compound | inhibition |
| --- | --- |
| CN1CCCC1CNS(=O)(=O)c1ccc(C(=O)NCC2CC2)cc1 (stereo not given) | 1.51% |
| COc1ccc2nccc([C@@H](O)CN3CCC(NC(=O)c4cccc(C(=O)c5ccccc5)c4)CC3)c2c1 | -1.15% |
| COc1cccc(NC(=O)Nc2ccc(Nc3nc(C)cc(N4CCCC4)n3)cc2)c1 | 1.91% |
| CCN(CCC1(c2ccc(Cl)c(Cl)c2)CN(C(=O)c2cc(OC)c(OC)c(OC)c2)CCO1)C1CC2c3ccccc3CC21 (stereo not given) | -0.68% |
| Cn1c(NCc2cc(F)cc3c2OCOC3)nc2cc(Nc3ccnc(Nc4cccc(CS(C)(=O)=O)c4)n3)ccc21 | -1.66% |
| COc1ccc(NC(=O)/C=C/c2ccc(Oc3ccccc3Cl)c([N+](=O)[O-])c2)cc1OCCN(C(C)C)C(C)C | -0.7% |
| OC1=C2C(=Nc3ccccc3SC2c2cccs2)c2ccccc21 (stereo not given) | 12.2% |
| CCNc1cc(C)nc(Nc2ccc(NC(=O)c3ccco3)cc2)n1 | 4.54% |
| COc1ccccc1C1CCN(C2CCC(NC(=O)c3cc4ccccc4[nH]3)CC2)CC1 (stereo not given) | -0.02% |
| COc1cccc(CN2CCCC(CCC(=O)Nc3ccc(C(F)(F)F)cc3)C2)c1O (stereo not given) | 1.04% |
| O=S(=O)(Nc1cccc(CCN2CCCCC2CCN2CCCC2)c1)c1ccc(-c2ccccc2)cc1 (stereo not given) | 2.86% |
| CCc1ccc(NC(=O)c2ccc(CN3CCCN(Cc4cccc(C)c4)CC3)cc2)cc1 | 7.45% |
| CC(C)CCn1c(Sc2ccc(C#N)c([N+](=O)[O-])c2)nnc1-c1ccccc1Cl | 4.86% |
| COc1ccc2c(c1)c(C1CCN(CCCCNC(=O)c3ccc(-c4ccc(C(F)(F)F)cc4)cc3)CC1)cn2C(C)C | -0.71% |
| COc1cc(NC(=O)CCCCCCCN2CCN(C)CC2)c2ncccc2c1 | 5.39% |
| O=C(Nc1ccsc1C(=O)NC1CCCCC1)c1ccc(F)cc1 | 0.07% |
| COc1ccc(-c2ccc(CNC3Cc4ccccc4C3)cc2)cc1S(=O)(=O)NCCN1CCCC1 | 1.48% |
| CCCCCN1CCC(NS(=O)(=O)c2cccc(C(=O)Nc3cccc(C(F)(F)F)c3)c2)C1 (stereo not given) | 1.68% |
| CN1CCN(c2ccc(Nc3c(C(N)=O)cnc4cc(-c5ccoc5)ccc34)cc2)CC1 | 15.1% |
| CC1CCCCN1CCCNC(=O)c1cccc(-c2cc3cc(Cl)c(Cl)cc3[nH]2)c1 (stereo not given) | 3.16% |

| Compound | inhibition |
| --- | --- |
| Cc1cccc(-c2nn(-c3ccccc3)c3[nH]c(=O)c(CN4CCSCC4)cc23)c1 | -2.69% |
| Cc1ccccc1C1CCN(C2CCC(NC(=O)c3cc(-c4ccc(Cl)cc4)cs3)CC2)CC1 (stereo not given) | 2.23% |
| COc1ccc2c(ccc3c2ncc2c(=O)n(-c4ccccc4)[nH]c23)c1 | -1.88% |
| CCn1c(Sc2ccc(C#N)c([N+](=O)[O-])c2)nnc1-c1cccc(Cl)c1 | 16.9% |
| CCc1c(C(=O)NC2CCC(N3CCC(c4ccccc4OC)CC3)CC2)[nH]c2ccc(Br)cc12 (stereo not given) | 0.33% |
| CN(Cc1ccc(NC(=O)CCC2CCN(C(=O)/C=C/c3ccc(Cl)c(Cl)c3)CC2)cc1)C1CCOCC1 | 4.84% |
| CC(C)(C)COc1ccc2c(N)n[nH]c2c1 | -1.62% |
| CCOc1cc(-c2nnc3[nH]c(=O)n(C)c(=O)c3n2)ccc1OC(C)C | 2.56% |
| CC(=O)Nc1cccc(Nc2c3ccccc3nc3ccccc23)c1 | 1.69% |
| CCN(CC)CCOc1ccc(Nc2ncc3cc(-c4c(Cl)cccc4Cl)c(=O)n(C)c3n2)cc1 | 75.8% |
| CC(=O)Nc1cccc(C(=O)Nc2nc3ccc(-c4cc(=O)[nH]c(Nc5ccccc5Cl)n4)cc3[nH]2)c1 | 4.21% |
| CC[C@H]1CN2CCc3cc(OC)c(OC)cc3[C@@H]2C[C@@H]1CC1=NCCc2c1[nH]c1ccc(OCc3ccccc3)cc21 | 0.63% |
| N#Cc1cccc(C(=O)Nc2ccc(-c3ccc(CN4CCCC4)cc3)cc2)c1 | 7.84% |
| CCCc1ccccc1Nc1nc(C)cc(N(CC)CCCN2CCCCC2)n1 | 5.33% |
| COc1c(C2=CCN(CCCCNC(=O)c3ccc(-c4ccc(C#N)cc4)cc3)CC2)ccc2c1CCCC2 | 0.4% |
| CNC(=O)C(NC(=O)c1ccccc1C(=O)OC)c1ccccc1 (stereo not given) | 1.77% |
| CC(=O)CSC(C=Cc1ccc(N(C)C)cc1)=Nc1ccccc1 | 85.4% |
| COc1ccc(Cl)cc1N1CCN(CCCNC(=O)c2ccc(-c3nc4cc(Cl)c(C)cc4[nH]3)s2)CC1 | 4.06% |
| NS(=O)(=O)c1cccc(Nc2nccc(-c3c(-c4cccc(NC(=O)c5c(F)cccc5F)c4)nn4ccccc34)n2)c1 | 2.78% |
| COc1ccccc1C(C)NCC(=O)Nc1cc(C(F)(F)F)ccc1Cl (stereo not given) | 1.79% |

The compounds below were run against Hexose transporter 1 (Plasmodium falciparum) (UniProt O97467) (assay: ST_JUDE_LEISH: Cytotoxicity at 2uM final concentration against transgenic Leishmania Mexicana promastigotes LmPfHT that are glucose transport deficient and complemented with the Plasmodium falciparum hexose transporter. Activity is measured by DNA content using SYBR green in vitro).
Type: functional

| Compound | inhibition |
| --- | --- |
| CN1CCCC1CNS(=O)(=O)c1ccc(C(=O)NCC2CC2)cc1 (stereo not given) | 2.45% |
| COc1ccc2nccc([C@@H](O)CN3CCC(NC(=O)c4cccc(C(=O)c5ccccc5)c4)CC3)c2c1 | 0.28% |
| COc1cccc(NC(=O)Nc2ccc(Nc3nc(C)cc(N4CCCC4)n3)cc2)c1 | 1.07% |
| CCN(CCC1(c2ccc(Cl)c(Cl)c2)CN(C(=O)c2cc(OC)c(OC)c(OC)c2)CCO1)C1CC2c3ccccc3CC21 (stereo not given) | 1.17% |
| Cn1c(NCc2cc(F)cc3c2OCOC3)nc2cc(Nc3ccnc(Nc4cccc(CS(C)(=O)=O)c4)n3)ccc21 | 1.11% |
| COc1ccc(NC(=O)/C=C/c2ccc(Oc3ccccc3Cl)c([N+](=O)[O-])c2)cc1OCCN(C(C)C)C(C)C | -0.91% |
| OC1=C2C(=Nc3ccccc3SC2c2cccs2)c2ccccc21 (stereo not given) | 10.8% |
| CCNc1cc(C)nc(Nc2ccc(NC(=O)c3ccco3)cc2)n1 | 3.53% |
| COc1ccccc1C1CCN(C2CCC(NC(=O)c3cc4ccccc4[nH]3)CC2)CC1 (stereo not given) | -0.24% |
| COc1cccc(CN2CCCC(CCC(=O)Nc3ccc(C(F)(F)F)cc3)C2)c1O (stereo not given) | 2.12% |
| O=S(=O)(Nc1cccc(CCN2CCCCC2CCN2CCCC2)c1)c1ccc(-c2ccccc2)cc1 (stereo not given) | -0.3% |
| CCc1ccc(NC(=O)c2ccc(CN3CCCN(Cc4cccc(C)c4)CC3)cc2)cc1 | 9.33% |
| CC(C)CCn1c(Sc2ccc(C#N)c([N+](=O)[O-])c2)nnc1-c1ccccc1Cl | 3.76% |
| COc1ccc2c(c1)c(C1CCN(CCCCNC(=O)c3ccc(-c4ccc(C(F)(F)F)cc4)cc3)CC1)cn2C(C)C | 1.93% |
| COc1cc(NC(=O)CCCCCCCN2CCN(C)CC2)c2ncccc2c1 | 3.78% |
| O=C(Nc1ccsc1C(=O)NC1CCCCC1)c1ccc(F)cc1 | -1.32% |
| COc1ccc(-c2ccc(CNC3Cc4ccccc4C3)cc2)cc1S(=O)(=O)NCCN1CCCC1 | 3.39% |
| CCCCCN1CCC(NS(=O)(=O)c2cccc(C(=O)Nc3cccc(C(F)(F)F)c3)c2)C1 (stereo not given) | 1.1% |
| CN1CCN(c2ccc(Nc3c(C(N)=O)cnc4cc(-c5ccoc5)ccc34)cc2)CC1 | 24.6% |
| CC1CCCCN1CCCNC(=O)c1cccc(-c2cc3cc(Cl)c(Cl)cc3[nH]2)c1 (stereo not given) | 3.02% |

| Compound | inhibition |
| --- | --- |
| Cc1cccc(-c2nn(-c3ccccc3)c3[nH]c(=O)c(CN4CCSCC4)cc23)c1 | -2.03% |
| Cc1ccccc1C1CCN(C2CCC(NC(=O)c3cc(-c4ccc(Cl)cc4)cs3)CC2)CC1 (stereo not given) | 3.13% |
| COc1ccc2c(ccc3c2ncc2c(=O)n(-c4ccccc4)[nH]c23)c1 | -1.2% |
| CCn1c(Sc2ccc(C#N)c([N+](=O)[O-])c2)nnc1-c1cccc(Cl)c1 | 14.9% |
| CCc1c(C(=O)NC2CCC(N3CCC(c4ccccc4OC)CC3)CC2)[nH]c2ccc(Br)cc12 (stereo not given) | -0.12% |
| CN(Cc1ccc(NC(=O)CCC2CCN(C(=O)/C=C/c3ccc(Cl)c(Cl)c3)CC2)cc1)C1CCOCC1 | 5.1% |
| CC(C)(C)COc1ccc2c(N)n[nH]c2c1 | -1.52% |
| CCOc1cc(-c2nnc3[nH]c(=O)n(C)c(=O)c3n2)ccc1OC(C)C | 2.55% |
| CC(=O)Nc1cccc(Nc2c3ccccc3nc3ccccc23)c1 | 3.82% |
| CCN(CC)CCOc1ccc(Nc2ncc3cc(-c4c(Cl)cccc4Cl)c(=O)n(C)c3n2)cc1 | 83.3% |
| CC(=O)Nc1cccc(C(=O)Nc2nc3ccc(-c4cc(=O)[nH]c(Nc5ccccc5Cl)n4)cc3[nH]2)c1 | 2.23% |
| CC[C@H]1CN2CCc3cc(OC)c(OC)cc3[C@@H]2C[C@@H]1CC1=NCCc2c1[nH]c1ccc(OCc3ccccc3)cc21 | 0.59% |
| N#Cc1cccc(C(=O)Nc2ccc(-c3ccc(CN4CCCC4)cc3)cc2)c1 | 6.53% |
| CCCc1ccccc1Nc1nc(C)cc(N(CC)CCCN2CCCCC2)n1 | 5.19% |
| COc1c(C2=CCN(CCCCNC(=O)c3ccc(-c4ccc(C#N)cc4)cc3)CC2)ccc2c1CCCC2 | -0.52% |
| CNC(=O)C(NC(=O)c1ccccc1C(=O)OC)c1ccccc1 (stereo not given) | 0.32% |
| CC(=O)CSC(C=Cc1ccc(N(C)C)cc1)=Nc1ccccc1 | 83.3% |
| COc1ccc(Cl)cc1N1CCN(CCCNC(=O)c2ccc(-c3nc4cc(Cl)c(C)cc4[nH]3)s2)CC1 | 1.78% |
| NS(=O)(=O)c1cccc(Nc2nccc(-c3c(-c4cccc(NC(=O)c5c(F)cccc5F)c4)nn4ccccc34)n2)c1 | 7.67% |
| COc1ccccc1C(C)NCC(=O)Nc1cc(C(F)(F)F)ccc1Cl (stereo not given) | 3.31% |
